# Source: PubChem
# Shown are actives, neighbours in structure and some others; about 4.3% of the full set was active somewhere.
# NALP1 inh: blocks the NALP1 inflammasome reconstituted in yeast; 0.61% of 280,000 active; S. cerevisiae NALP1/ASC/caspase-1 growth, X-gal OD620, 72 h; AID 2071; inhibition, % at 10 µM; in the data active means inhibition mostly above about 24%, no sharp cut-off; inactive means mostly below about 32%
# NR3A LBD binder: modulators (binders) of human NR3A ligand-binding domain. NR3A LBD differential scanning fluorimetry, Tm shift; 0% = protein alone, 100% = glycine-bound protein. 2.5% of 340,000 active. Tm shift relative to glycine control, % at 25 µM;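 active means melting temperature shift of at least 10% of the positive control shift, at one fixed dose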
# Yeast superoxide: yeast age-related superoxide inhibition as caloric restriction mimetic; superoxide response (% of plate mean), % at 10 µM; S. cerevisiae aged cells, superoxide DHE fluorescence; stronger effect = lower value; 0.18% of 330,000 active;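 active means superoxide response under a set limit, about three screen SD below normal, cut at about 65% in these data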;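 further: yeast aged for seven days with compound at 30 °C before DHE staining; 100% = average MFI of all compound-treated wells on the plate with controls excluded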
# dFosB act-1: mouse delta FosB homodimer activation; P13346; purified delta FosB, TAMRA-CDK5 oligo fluorescence polarization; percent of positive-control signal above neutral wells; activation, % at 25 µM; 0.99% of 340,000 active;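 active means mean activation above about 17%, with every replicate also reaching it, limit read from the data, passing the limit was not always enough; inconclusive means only one of the two conditions met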
# Target sequence (P13346 whole entry, looked up): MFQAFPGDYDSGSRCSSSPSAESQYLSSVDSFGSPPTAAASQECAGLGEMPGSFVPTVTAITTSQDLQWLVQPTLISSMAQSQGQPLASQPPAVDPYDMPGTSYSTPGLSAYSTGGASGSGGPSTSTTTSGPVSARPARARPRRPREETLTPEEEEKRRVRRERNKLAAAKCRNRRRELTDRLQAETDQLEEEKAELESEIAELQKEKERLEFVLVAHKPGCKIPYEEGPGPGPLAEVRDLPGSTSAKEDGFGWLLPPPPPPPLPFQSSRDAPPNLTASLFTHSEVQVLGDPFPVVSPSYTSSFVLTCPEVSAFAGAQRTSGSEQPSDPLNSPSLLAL
# UBC13 polyUb: blocks human UBC13 polyubiquitin chain formation; TR-FRET; inhibition, % at 20 µM; 0.47% of 330,000 active; AID 485273; in the data active means inhibition above about 45%, passing the limit was not always enough; inconclusive means no clear call, values can overlap the other calls
# Target sequence (P61088 whole entry, looked up): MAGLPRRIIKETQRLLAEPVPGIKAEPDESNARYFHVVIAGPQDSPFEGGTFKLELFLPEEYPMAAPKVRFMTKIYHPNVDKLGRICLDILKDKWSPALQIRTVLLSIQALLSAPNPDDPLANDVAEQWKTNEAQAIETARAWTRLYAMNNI
# dFosB act-2: delta FosB (mouse) homodimer activation; shares compounds with dFosB act-1; purified delta FosB, TAMRA-CDK5 oligo fluorescence polarization; normalised: neutral wells 0, positive control 100; activation, % at 24.9 µM; 2,400 tested, under 10 active;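 active means highest replicate activation at or above 34% and every replicate reaching that threshold; inconclusive means meets only one of the two criteria; inactive means meets neither criterion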;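 further: higher polarization means more probe DNA bound by delta FosB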
# Starred values were filed as active, the others as inactive; ? = inconclusive; / = no result shown.
SMILES,NALP1 inh,NR3A LBD binder,Yeast superoxide,dFosB act-1,UBC13 polyUb,dFosB act-2
CC1CC(C)CN(C(=O)Cn2c(SCC(=O)N3CCc4ccccc4C3)nc3ccccc32)C1 (configuration not stated),-5,-2,92,24*,-6,6
Cc1cc(S(=O)(=O)N2CCCC(C)C2)ccc1-n1cnnn1 (configuration not stated),12,0,85,7,-2,/
CCOC(=O)c1ccc(NC(=O)CC2S/C(=N/N=C3/NC(=O)CS3)NC2=O)cc1 (configuration not stated),0,1,98,23*,21,1
COc1ccccc1C(=O)Nc1nc2cc3c(cc2s1)OCCO3,-5,-2,134,31*,25,5
CCc1ccc(NC(=O)CSc2nc3n[nH]c(C)c3c(=N)n2-c2cccc(OC)c2)cc1,18,23*,108,42*,4,0
CCOC(=O)c1ccc(N2Cc3ccccc3C2=NC(=O)c2ccncc2)cc1,9,-2,/,-5,/,/
Fc1ccccc1Sc1ccccc1CNC1=NCCN1,42,1,90,-4,2,/
Cc1nn(C2CCS(=O)(=O)C2)c(C)c1CN(C)C(=O)c1ccc(Cl)cc1 (configuration not stated),/,1,108,-1,7,/
O=C(COc1ccc(Cl)cc1Cl)Nc1ccc(-c2ccc(N3CCOCC3)nn2)cc1,/,2,97,42*,2,0
C=CC[C@@H](CC(=O)OC(C)(C)C)C(=O)OC[C@H]1CCCN1C(=O)[C@@H](CC=C)CC(=O)NCCO,/,-1,94,1,-1,/
Cc1ccc2nc(C)cc(Nc3ccc([N+](=O)[O-])cc3)c2c1,33,0,107,63*,/,1
Cc1ccccc1NC(=S)NCCc1c[nH]c2ccccc12,7,-10,95,4,8,/
O=C(Cn1cnc2sc(-c3ccccc3)cc2c1=O)NCCc1ccccc1,-4,-3,101,53*,-6,2
O=[N+]([O-])c1c(NCc2ccccc2)cc(N2CCc3ccccc3C2)c2nonc12,18,1,90,-2,-13,/
Nc1nc(CN2CCc3ccccc3C2)nc(Nc2ccccc2)n1,2,-2,86,27*,-10,8
Cc1cccc(/C=N/NC(=O)c2cc3c(s2)-c2ccccc2CC3)c1,28,4,115,-9,0,/
COc1ccc(OCC(=O)NNC(=O)Cn2c(=O)cnc3ccccc32)cc1,/,0,/,3,4,/
O=C(Nc1nncs1)c1cccc(S(=O)(=O)N2CCCC2)c1,-13,-1,106,-6,-3,/
O=[N+]([O-])c1ccc(OCn2cncn2)cc1,/,0,97,4,-12,/
Cc1ccsc1CN(C)C(=O)CN1C(=O)NC(c2ccccc2)(c2ccccc2)C1=O,/,-1,103,-7,9,/
CCOC(=O)c1c(C)[nH]c(C)c1S(=O)(=O)N(C)CC(=O)Nc1cccc(C)n1,15,1,82,-3,-12,/
COc1cccc(NC(=O)Nc2ccncc2)c1,-3,1,93,-3,5,/
CCOC(=O)N1CCN(S(=O)(=O)c2ccc(C(=O)Nc3nc4ccc(F)cc4s3)cc2)CC1,22,1,89,57*,-6,-6
Cc1ccc(-c2cc(C(=O)Nc3ccc(S(=O)(=O)N4CC(C)OC(C)C4)cc3)[nH]n2)c(O)c1 (configuration not stated),17,30*,109,42*,2,7
CC(=O)N1CCN(S(=O)(=O)c2cccc(C(=O)OCc3cccc(F)c3)c2)CC1,/,2,94,2,-3,/
SMILES,NALP1 inh,NR3A LBD binder,Yeast superoxide,dFosB act-1,UBC13 polyUb,dFosB act-2
O=C(CN1C(=O)S/C(=C\c2ccc(Cl)cc2)C1=O)NC1C=CS(=O)(=O)C1 (configuration not stated),-13,0,128,20*,-18,5
O=C(Nc1ccc(Cl)cc1)N(Cc1nc2ccccc2c(=O)[nH]1)Cc1cccs1,13,7,118,1,-7,/
CCCc1cc(=O)oc2cc(OCC(=O)NCCc3c[nH]c4ccc(OC)cc34)ccc12,12,-8,81,19*,-3,2
Oc1ccc(/C(Cc2ccc3ccccc3n2)=N\Nc2ccccc2)c(O)c1,11,-3,86,0,1,/
COc1ccc(-c2cc(=O)oc3cc(OCC(=O)Nc4ccc(CCO)cc4)ccc23)cc1,10,0,82,22*,-2,1
COc1ccc(CNC(=O)Cn2ncn3c(cc4ccccc43)c2=O)cc1,/,-1,83,73*,2,1
COc1ccc(CNCCC(c2ccc(F)cc2)c2ccc(OC)cc2)cc1 (configuration not stated),79*,0,109,21*,5,4
CC(=O)c1cn(-c2ccc(Cl)cc2)c(=O)n(Cc2ccc(Br)cc2)c1=O,-5,1,90,27*,-1,1
CC(=O)c1c(C)[nH]c(C(=O)OCC(=O)c2ccc3c(c2)NC(=O)CO3)c1C,/,3,101,30*,-6,4
O=C(NCc1ccc(F)cc1)NC(=O)c1ccc(Cl)cc1,16,-1,104,32*,-6,5
O=C1OC(c2ccccc2)Cc2cc(C(=O)N3CCN(c4ccc(F)cc4)CC3)ccc21 (configuration not stated),/,0,/,-8,-9,/
Cc1ccc(-n2nnnc2SCC(=O)Nc2ncc(Cc3ccccc3Cl)s2)cc1,33,2,96,104*,-6,6
Cc1ccc(COc2ccsc2C(=O)NNC(N)=S)cc1,-3,-1,98,28*,-3,0
O=C(N1CCN(c2ncccn2)CC1)C12CC3CC(CC(C3)C1)C2,/,-4,110,-8,3,/
CN(C)C(=O)OCc1c(-c2ccccc2)ncc2ccccc12,/,1,95,-3,-13,/
CCN(CC)S(=O)(=O)c1ccc(-c2nnc(SCC(=O)Nc3ccc(OC)cc3)o2)cc1,-75,-1,89,107*,-8,1
NS(=O)(=O)c1ccc(N2CCOCC2)c(C(=O)NCc2ccc3c(c2)OCO3)c1,/,2,/,-2,-1,/
O=C(N=Nc1c(O)[nH]c2ccc(Br)cc12)c1cc(-c2cccs2)nc2ccccc12,8,-3,/,8,/,/
COC(=O)c1cccc(C23CC4(C2)[C@H](CN(Cc2cccnc2)[C@@H]4c2ccccc2)C3c2ccc(C(F)(F)F)cc2)c1 (some centres not stated),/,-3,95,/,-25,/
CC(=O)Nc1ccccc1-c1nc2ccccc2nc1OCC(=O)c1ccc2ccccc2c1,10,0,96,30*,-7,-4
Cc1cccc(Nc2nc(N)c([N+](=O)[O-])c(NCc3ccco3)n2)c1,29,-10,96,53*,10,5
